Lassa entry inh: Lassa virus entry inhibition; Lassa virus pseudotype entry inhibition, cell reporter; Potency, µM (highest dose often 37.9 µM), for the others: at the top dose activity change, negative = inhibition, most hits filed as inhibitors; 300,000 tested, 1.2% active; AID 540256; calls by dose curve; tested in HEK293 cells; note: potency is the fitted concentration of half-maximal effect; % is set by controls: 0 for no effect and ±100 for the full control effect; nearly all actives have a fitted effect of over 50% in size
Marburg entry inh: Marburg virus entry inhibition; Marburg virus pseudotyped entry inhibition, cell reporter; Potency, µM (titrated, usually from 37.8 µM), for the others: at the top dose activity change, negative = inhibition, hits mostly inhibitors; 300,000 tested, 1.8% active; AID 540276; calls by dose curve; tested in HEK293 cells; note: potency is the fitted concentration of half-maximal effect; % is set by controls: 0 for no effect and ±100 for the full control effect
HCMV inh: human cytomegalovirus inhibition; HFF cells, HCMV-luciferase reporter, 72 h; stronger effect = lower value; activity change, negative = inhibition, % at 57.5 µM; 410,000 tested, 4.5% active; AID 1259415; in the data active = activity change below about -60%; inconclusive = no clear call, values can overlap the other calls; inactive = above about -39%; note: % is set by controls: 0 for no effect and ±100 for the full control effect
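Steps: HFFs plated, 16 h 37C; compounds added; HCMV-luciferase added to MOI 1 PFU/cell; 72 h 37C; OneGlo reagent, 5 min room temperature; luminescence read, normalized to controls.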
SARS PLP yeast: SARS-CoV PLP inhibition in yeast. 330,000 tested, 0.19% active. S. cerevisiae expressing SARS-CoV PLpro, growth rescue. Potency, µM (doses to about 32.9 µM), without a hit: top-dose activity, positive = growth rescue, usual class: activators; calls by dose curve; note: potency is the fitted concentration of half-maximal effect; 0% is about no effect; nearly all actives have a fitted effect of over 55% in size
FMDV antiviral: blocks foot and mouth disease virus | FMDV antiviral cell-based qHTS | Potency, µM (top dose mostly 57.9 µM), for the others: top-dose activity change, negative = inhibition, hits mostly inhibitors | 410,000 tested, 1.2% active; calls by dose curve; tested in HEK293T cells; note: read-out not given here; potency is the fitted concentration of half-maximal effect; % is set by controls: 0 for no effect and ±100 for the full control effect; nearly all actives have a fitted effect of over 45% in size
HCV inh: HCV inhibition; Potency, µM (top dose mostly 41.8 µM), for the others: at the highest dose activity change, negative = inhibition, most hits filed as inhibitors; Huh7.5.1 HCVcc-Cre infection, luciferase reporter, 44 h; 340,000 tested, 3.4% active; active = well fitted inhibition curve with a large enough effect; inconclusive = small, poorly fitted or top-dose-only effect, or another doubt; inactive = no such curve, though single readings can be large or run the other way; note: potency is the fitted concentration of half-maximal effect; % is set by controls: 0 for no effect and ±100 for the full control effect
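Luciferase read-out (15 sec integration) after a 15 min room-temperature substrate step quantifies HCVcc-Cre infection. Cells, 1,000 per well, had compound added 4 h post-plating, then virus at ~0.5 moi, and were cultured 44 h.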
* marks the source's active call; other numbers are inactive results; ? = inconclusive; / = no result given; ! = not active in a repeat; [ ] = dose if it differs, or a comment. Shown are actives, neighbours in structure and some others; about 8% of the full set was active somewhere.

SMILES	Lassa entry inh	Marburg entry inh	HCMV inh	SARS PLP yeast	FMDV antiviral	HCV inh
CCOC(=O)c1c(NC(=O)CSc2nnnn2-c2ccccc2)sc2c1CC(C)(C)NC2(C)C	?	?	/	4%	-26%	-18%
CCCn1c(C)cc(C(=O)COC(=O)c2cc(S(=O)(=O)NCC(C)C)c(Cl)cc2Cl)c1C	?	-15%	-7	-1%	26%	10µM*
CCc1ccc(NC(=O)Cn2c(=O)n(-c3cc(C)cc(C)c3)c(=O)c3oc4ccccc4c32)cc1	-5%[46.1 µM]	/	?	/	-1%	/
O=C(Cn1c(-c2ccccc2)c[n+]2ccsc12)c1ccc(Br)cc1	-1%	-26%[46.1 µM]	-74*	-1%	-12%	-5%
COc1ccc(CCN2CCCC(CN(C)Cc3cc(OC)ccc3OC)C2)cc1 (stereo unspecified)	/	/	-9	-1%	-8%	10µM*
COc1ccc(NC(=O)c2cc(-c3ccco3)nc3ccccc23)cc1S(=O)(=O)N1CCOCC1	/	/	15	-1%	-29%	8.9µM*
Cc1ccc(-c2nc3sccn3c2Nc2ccc(C)c(C)c2)cc1	20%[46.1 µM]	21%[46.1 µM]	90	/	10%	/
COCC1CCN(C(=O)c2cc(COc3ccc4ncccc4c3)on2)CC1	?	-19%[46.1 µM]	-75*	0%	?	1.1µM*
O=C(Nc1cc(C(F)(F)F)cc(C(F)(F)F)c1)O[C@@H]1c2ccccc2[C@@H]2Cc3csc[n+]3[C@H]12	/	/	9	/	-12%	/
Cc1cc(O)c(-c2cc(C(=O)NCCc3ccc(S(N)(=O)=O)cc3)[nH]n2)cc1C	-2%	?	?	1%	-28%	?
CC(=O)Nc1c(Cl)cc2c(c1Cl)C(=O)c1ccccc1-2	?	-9%	-39	/	17%	11µM*
CN(C)CC(C)(O)c1ccc2c(c1)CN(Cc1cccn1-c1cccnc1)CCO2 (stereo unspecified)	/	/	/	/	9%	/
CC[C@@H](C)[C@H](NC(=O)OC(C)(C)C)c1nnc(S(=O)(=O)Cc2cc(C)ccc2C)o1	10µM*	?	1	-23%	-28%	-14%
O=C(NN=Cc1c(O)ccc2ccccc12)c1ccncc1	3.2µM*	3.2µM*	-100*	/	3%	?
S=C(NCCc1ccccc1)Nc1ccc(Cl)cc1	4%	20%	-79*	6%	35%	?
COc1ccc(CNC(=O)CN(Cc2ccccc2)S(=O)(=O)c2ccc(Cl)cc2)cc1	-18%	-12%	-17	-18%	?	10µM*
CC(C)(C)c1ccc(C(=O)NCC(c2cccs2)S(=O)(=O)c2cccs2)cc1 (stereo unspecified)	?	/	-34	/	0%	/
O=C(Cn1c(=O)n(Cc2nc(-c3ccccc3)no2)c(=O)c2ccccc21)Nc1cccc(C(F)(F)F)c1	9%[46.1 µM]	/	-7	/	20µM*	/
COc1ccccc1-c1oc2ccccc2c1C#CC(C)(C)O	/	/	60	-6%	-25%	10µM*
CCCCOc1cccc(C(=O)Nc2ccc(NC(=O)c3ccco3)cc2)c1	/	3%[46.1 µM]	-78*	-2%	-8%	5%
Cc1csc2nc(COC(=O)c3cccc(NC(=O)COc4ccc(Cl)cc4)c3)cc(=O)n12	?	/	27	/	-14%	/
NC(=O)c1ncn([C@@H]2O[C@H](CO)[C@@H](O)[C@H]2O)n1	23µM*!	?	103	13%	-19%	-24%
COCCNC(=O)CCn1c(=O)c2cc(OC)c(OC)cc2n(CC(=O)Nc2ccc(F)c(Cl)c2)c1=O	23%[46.1 µM]	14%[46.1 µM]	-17	/	-11%	/
Cc1ccc(S(=O)(=O)CCC(=O)Nc2ccccc2Cl)cc1	/	/	-27	1%	18%	5%
CCOc1ccc(N(CC(=O)NC(C(C)C)C(C)C)S(=O)(=O)c2ccc(OC)c(OC)c2)cc1	/	/	-12	0%	-8%	10µM*
SMILES	Lassa entry inh	Marburg entry inh	HCMV inh	SARS PLP yeast	FMDV antiviral	HCV inh
CCOc1cc(N2CCOCC2)c(OCC)cc1NC(=O)c1cc(-c2ccco2)nc2ccccc12	?	16µM*	?	3%	/	-27%
COc1ccc(N(Cc2cccs2)C(=O)c2ccc(OCC(C)C)cc2)cc1	-33%[46.1 µM]	-22%[46.1 µM]	18	/	8%	/
COc1ccc(S(=O)(=O)N(C)CC(=O)NCCN2CCOCC2)cc1C	/	1%[46.1 µM]	-5	-1%	7%	15%
CC(C)Cn1c(SC(C)C(=O)NC2CC2)nnc1-c1ccccc1F (stereo unspecified)	/	/	-17	0%	-4%	8%
CN(Cc1ccccc1)C(=O)C(=O)c1c[nH]c2ccccc12	/	/	-70*	/	52%	/
O=C(N/N=C/c1ccccn1)c1cc(-c2ccc(Cl)s2)[nH]n1	-15%[46.1 µM]	-17%[46.1 µM]	-38	0%	-2%	2%
O=C(Nc1cccc(F)c1)NC1(C(=O)N2CCC(O)CC2)CCCCC1	?	?	-99*	4%	13%	6%
Cc1ccc(-c2cn3c(n2)sc2cc(C(=O)NCCC4=CCCCC4)ccc23)c(C)c1	6%[46.1 µM]	/	/	/	30%	/
Cc1ccc(NC(=O)Cn2c(=O)cnc3ccccc32)cc1S(=O)(=O)N1CCCCC1	/	/	?	-17%	?	11µM*
COc1ccc(S(=O)(=O)NC2CCCC2)cc1Br	-1%	12%	3	-6%	41%	9%
COc1ccc(CNC(=O)CN(c2ccc(C(C)=O)cc2)S(=O)(=O)c2ccc(C)cc2)cc1OC	-26%	?	0	-10%	7%	0%
COc1ccc(CCNC(=O)C(C)n2nc(C)c3sc4ccccc4c3c2=O)cc1OC (stereo unspecified)	17%[46.1 µM]	?	-5	/	-27%	/
O=C(Nc1cccc(N2CCC(NCc3cnn(-c4ccccc4)n3)CC2)c1)c1cccnc1	/	/	/	/	-16%	/
COc1cccc(C(=O)C2CCCN(C(=O)c3cccc(C#CC(C)(C)O)c3)C2)c1 (stereo unspecified)	?	-25%[46.1 µM]	-34	0%	0%	-17%
CN1C(=O)C[C@@H](N2CCN(c3ccc(Cl)c(Cl)c3)CC2)C1=O	/	-8%	/	/	/	/
COc1ccccc1N(C)S(=O)(=O)c1ccc(C(=O)Nc2ncc(C)s2)cc1	?	-28%	?	2%	?	14µM*
Cc1ccc(NC(=O)C(=O)NCC(c2cccnc2)N2CCN(C)CC2)cc1C (stereo unspecified)	-17%[46.1 µM]	/	-23	/	-6%	/
CCCOC(=O)Nc1ccc([As](=O)(O)O)cc1NC(=O)OCCC	21%[46.1 µM]	9%[46.1 µM]	-80*	1%	-8%	26%
COc1cc2c(cc1OC)C(c1ccccc1)N(C(=O)CCl)CC2 (stereo unspecified)	?	?	-99*	-2%	7.1µM*	-14%
CC(=O)c1cccc(S(=O)(=O)NCC2CCCCC2)c1	1%	?	13	19%	35%	-7%

Bioassay records from PubChem BioAssay.
